Data reported in PubChem BioAssay (Tox21).
Inconclusive results are not listed. Unmarked numbers belong to inactive results. Active and inactive are the calls of the source. Unless noted, calls follow the shape of the dose curve; as a rule, active = well fitted cell-killing curve with a large enough effect in the repeat runs (not every such curve was filed as active); inconclusive = weak or mixed curves, or effect the other way; inactive = no such curve, though single readings can be large or run the other way. Where a SMILES comes first, the peptide text is derived from it. [ ]: non-standard residue; d: D form. pGlu = O=C1CC[C@@H](C(=O)O)N1

Tested on: not listed separately
Test: qHTS assay to identify small molecule agonists of the farnesoid-X-receptor (FXR) signaling pathway - cell viability counter screen (AID 743218; active = well fitted cell-killing curve with a large enough effect in the repeat runs; also: nearly all actives have a fitted effect of over 45% in size)
Details: FXR-bla HEK293T viability, CellTiter-Glo luminescence, 16 h; series mostly up to 62.6 µM
Summary of the method: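 HEK 293T FXR-bla cells; 5 h pre-incubation, 16 h compound exposure at 37 C; LiveBLAzer substrate 2 h RT, then CellTiter-Glo 30 min RT, luminescence.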
% is scaled to controls: 0 for no effect and ±100 for the full control effect.

SMILES	outcome
CC(=O)OCC(=O)[C@@]1(O)[C@H](C)C[C@H]2[C@@H]3CCC4=CC(=O)C=C[C@]4(C)[C@@]3(F)[C@@H](O)C[C@@]21C	inactive
O=C(O)CCCC[P+](c1ccccc1)(c1ccccc1)c1ccccc1	inactive
CC1=CCC(O)(C(C)C)CC1 (centres undefined)	inactive

Target: Bile acid receptor (Homo sapiens) (UniProt Q96RI1)
Sequence (Q96RI1 whole entry, looked up): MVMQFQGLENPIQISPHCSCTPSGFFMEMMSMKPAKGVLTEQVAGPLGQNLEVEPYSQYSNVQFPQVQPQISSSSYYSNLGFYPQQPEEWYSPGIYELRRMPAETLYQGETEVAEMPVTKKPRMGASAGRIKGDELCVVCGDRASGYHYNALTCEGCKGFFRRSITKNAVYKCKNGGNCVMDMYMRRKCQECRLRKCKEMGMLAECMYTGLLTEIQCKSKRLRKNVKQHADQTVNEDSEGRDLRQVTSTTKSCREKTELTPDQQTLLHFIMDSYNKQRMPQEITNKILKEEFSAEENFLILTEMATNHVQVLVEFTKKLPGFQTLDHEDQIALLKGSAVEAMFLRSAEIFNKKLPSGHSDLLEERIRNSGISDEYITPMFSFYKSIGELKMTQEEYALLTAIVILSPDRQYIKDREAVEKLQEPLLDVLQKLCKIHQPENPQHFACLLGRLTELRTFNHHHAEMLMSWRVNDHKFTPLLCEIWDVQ
Test: qHTS assay to identify small molecule agonists of the farnesoid-X-receptor (FXR) signaling pathway (AID 743220; active = well fitted activation curve with a large enough effect in the signal ratio in the repeat runs, not every such curve was filed as active; the % refers to the signal ratio)
Details: HEK293T FXR-UAS-bla, beta-lactamase FRET ratio, 16 h; series mostly up to 62.6 µM
Summary of the method: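 Beta-lactamase reporter under UAS control in GeneBLAzer FXR HEK 293T cells (5000/well) measured with LiveBLAzer FRET substrate after 2 h at room temperature. Compound exposure lasted 16 h at 37C.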

SMILES	outcome
CC(C)CC(C)(N)C#N (centres undefined)	inactive
CCOC(=O)C1=NOC(c2ccccc2)(c2ccccc2)C1	inactive
COc1cc(C(=O)OC(COCCC(C)C)CN2CCOCC2)cc(OC)c1OC (centres undefined)	inactive
CC12CCC(C(=O)C1=O)C2(C)C (centres undefined)	inactive
CC(N)C12CC3CC(CC(C3)C1)C2 (centres undefined)	inactive
CC1=NN(c2cc(S(=O)(=O)O)ccc2Cl)C(=O)C1N=Nc1ccccc1 (centres undefined)	inactive
CC(C)CCCO	inactive
Nc1ccn([C@@H]2O[C@H](CO)[C@@H](O)[C@@H]2O)c(=O)n1	inactive
[K+]	inactive

Tested on: not listed separately
Test: qHTS assay to identify small molecule antagonists of the farnesoid-X-receptor (FXR) signaling pathway - cell viability counter screen (AID 743221); also: nearly all actives have a fitted effect of over 50% in size
Details: FXR-bla HEK293T viability, CellTiter-Glo luminescence, 16 h; series mostly up to 62.6 µM
Summary of the method: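 Luminescence from CellTiter-Glo measures cytotoxicity in GeneBLAzer FXR-UAS-bla HEK 293T cells. Cells were exposed to compounds with 50 uM chenodeoxycholic acid (final) for 16 h at 37 C, in wells also used for the reporter readout.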

SMILES	outcome	activity change, negative = cytotoxicity
O=C(O)CNC(=O)c1ccccc1	inactive	–
CC(C)CC(C)(N)C#N (centres undefined)	inactive	–
CCOC(=O)c1cnc2c(cnn2CC)c1NN=C(C)C	inactive	–
COc1ccccc1OCC1CNC(=O)O1 (centres undefined)	inactive	–
CO/N=C(\C(=O)N[C@@H]1C(=O)N2C(C(=O)O)=C(CSc3nc(=O)c(O)nn3C)CS[C@H]12)c1csc(N)n1	inactive	–
O=C1CCCCCCCCCCCCCCO1	inactive	–
CCCc1nn(C)c2c(=O)[nH]c(-c3cc(S(=O)(=O)N4CCN(C)CC4)ccc3OCC)nc12	inactive	–
CCCCOC(=O)CCC(C)=O	inactive	–
O=CN(CCO)CCO	inactive	–
C[N+](C)(CCOc1ccccc1)Cc1cccs1	inactive	–
CC1=NN(c2cccc(S(=O)(=O)O)c2)C(=O)C1	inactive	–
CCOC(=O)C1=NOC(c2ccccc2)(c2ccccc2)C1	inactive	–
CCC(=O)OCc1ccccc1	inactive	–
COc1cc(C(=O)OC(COCCC(C)C)CN2CCOCC2)cc(OC)c1OC (centres undefined)	inactive	–
CC12CCC(C(=O)C1=O)C2(C)C (centres undefined)	inactive	–
NC(N)=NCCN1CCCCCCC1	–	-1.17% [at 0.55 µM]
Cc1ncc(COP(=O)(O)O)c(C=O)c1O	inactive	–
CC(=O)Oc1cccc(C)c1	inactive	–
CN1[C@@H]2CC[C@H]1CC(OC(=O)C(O)c1ccccc1)C2 (some centres undefined)	inactive	–

SMILES	outcome	activity change, negative = cytotoxicity
CC(N)C12CC3CC(CC(C3)C1)C2 (centres undefined)	inactive	–
CCN(CC#N)c1cccc(C)c1	inactive	–
CC1=NN(c2cc(S(=O)(=O)O)ccc2Cl)C(=O)C1N=Nc1ccccc1 (centres undefined)	inactive	–
CC(=O)c1ccccc1[N+](=O)[O-]	inactive	–
C=CCCC(=O)O	inactive	–
O=C(O)CC(C(=O)O)S(=O)(=O)O (centres undefined)	inactive	–
CC(C)CCCO	inactive	–
CC(COc1ccccc1)NN (centres undefined)	inactive	–
Nc1ccn([C@@H]2O[C@H](CO)[C@@H](O)[C@@H]2O)c(=O)n1	inactive	–
CCNC(=O)[C@@H]1CCCN1C(=O)[C@H](CCCN=C(N)N)NC(=O)[C@H](CC(C)C)NC(=O)CNC(=O)[C@H](Cc1ccc(O)cc1)NC(=O)[C@H](CO)NC(=O)[C@H](Cc1c[nH]c2ccccc12)NC(=O)[C@H](Cc1cnc[nH]1)NC(=O)[C@@H]1CCC(=O)N1 ([pGlu]HWSYGLRP-NHEt)	inactive	–
CCCCN(CCC(=O)OCC)C(C)=O	inactive	–
CCCn1cc[n+](C)c1C	inactive	–
Clc1cc(Cl)cc(Cl)c1	inactive	–
CCOC(=O)COc1cc(-n2ncc(C(F)(F)F)c(C)c2=O)c(F)cc1Cl	inactive	–
CC(C)COC(=O)c1ccc(N)cc1	inactive	–
CC(=O)OCC(=O)[C@@]1(O)[C@H](C)C[C@H]2[C@@H]3CCC4=CC(=O)C=C[C@]4(C)[C@@]3(F)[C@@H](O)C[C@@]21C	inactive	–
O=C(O)CCCC[P+](c1ccccc1)(c1ccccc1)c1ccccc1	inactive	–
CC1=CCC(O)(C(C)C)CC1 (centres undefined)	inactive	–
[K+]	inactive	–

Target: Vitamin D3 receptor (Homo sapiens) (UniProt P11473)
Sequence (P11473 whole entry, looked up): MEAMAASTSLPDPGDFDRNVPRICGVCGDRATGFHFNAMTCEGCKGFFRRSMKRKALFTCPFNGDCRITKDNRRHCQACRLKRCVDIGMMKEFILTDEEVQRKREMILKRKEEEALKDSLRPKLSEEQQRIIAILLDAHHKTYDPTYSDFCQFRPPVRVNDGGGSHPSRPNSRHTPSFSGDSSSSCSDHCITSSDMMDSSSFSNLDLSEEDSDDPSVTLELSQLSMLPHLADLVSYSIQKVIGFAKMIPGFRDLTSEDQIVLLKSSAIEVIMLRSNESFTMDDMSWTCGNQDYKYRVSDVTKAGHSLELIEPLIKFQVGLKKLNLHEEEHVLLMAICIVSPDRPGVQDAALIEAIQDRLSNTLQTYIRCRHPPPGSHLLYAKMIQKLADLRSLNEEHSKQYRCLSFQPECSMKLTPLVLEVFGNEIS
Test: qHTS assay to identify small molecule agonists of the vitamin D receptor (VDR) signaling pathway (AID 743222; calls by dose curve)
Details: HEK293T VDR-UAS-bla, beta-lactamase FRET ratio, 16 h; series mostly up to 63.5 µM
Summary of the method: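 VDR-bla cells, 2,000/well; 4 h preincubation 37C; cpd (DMSO) 16 h; LiveBLAzer B/G substrate 2 h RT; fluorescence intensity read.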

SMILES	outcome
CC(C)CC(C)(N)C#N (centres undefined)	inactive
CCOC(=O)c1cnc2c(cnn2CC)c1NN=C(C)C	inactive
COc1ccccc1OCC1CNC(=O)O1 (centres undefined)	inactive
CO/N=C(\C(=O)N[C@@H]1C(=O)N2C(C(=O)O)=C(CSc3nc(=O)c(O)nn3C)CS[C@H]12)c1csc(N)n1	inactive
O=C1CCCCCCCCCCCCCCO1	inactive
CCCCOC(=O)CCC(C)=O	inactive
O=CN(CCO)CCO	inactive
C[N+](C)(CCOc1ccccc1)Cc1cccs1	inactive
CC1=NN(c2cccc(S(=O)(=O)O)c2)C(=O)C1	inactive
CCOC(=O)C1=NOC(c2ccccc2)(c2ccccc2)C1	inactive
CCC(=O)OCc1ccccc1	inactive
COc1cc(C(=O)OC(COCCC(C)C)CN2CCOCC2)cc(OC)c1OC (centres undefined)	inactive
CC12CCC(C(=O)C1=O)C2(C)C (centres undefined)	inactive
Cc1ncc(COP(=O)(O)O)c(C=O)c1O	inactive
CN1[C@@H]2CC[C@H]1CC(OC(=O)C(O)c1ccccc1)C2 (some centres undefined)	inactive
CC(N)C12CC3CC(CC(C3)C1)C2 (centres undefined)	inactive
CCN(CC#N)c1cccc(C)c1	inactive

SMILES	outcome
CC1=NN(c2cc(S(=O)(=O)O)ccc2Cl)C(=O)C1N=Nc1ccccc1 (centres undefined)	inactive
CC(=O)c1ccccc1[N+](=O)[O-]	inactive
C=CCCC(=O)O	inactive
O=C(O)CC(C(=O)O)S(=O)(=O)O (centres undefined)	inactive
CC(C)CCCO	inactive
CC(COc1ccccc1)NN (centres undefined)	inactive
Nc1ccn([C@@H]2O[C@H](CO)[C@@H](O)[C@@H]2O)c(=O)n1	inactive
CCNC(=O)[C@@H]1CCCN1C(=O)[C@H](CCCN=C(N)N)NC(=O)[C@H](CC(C)C)NC(=O)CNC(=O)[C@H](Cc1ccc(O)cc1)NC(=O)[C@H](CO)NC(=O)[C@H](Cc1c[nH]c2ccccc12)NC(=O)[C@H](Cc1cnc[nH]1)NC(=O)[C@@H]1CCC(=O)N1 ([pGlu]HWSYGLRP-NHEt)	inactive
CCCCN(CCC(=O)OCC)C(C)=O	inactive
CCCn1cc[n+](C)c1C	inactive
Clc1cc(Cl)cc(Cl)c1	inactive
CCOC(=O)COc1cc(-n2ncc(C(F)(F)F)c(C)c2=O)c(F)cc1Cl	inactive
CC(C)COC(=O)c1ccc(N)cc1	inactive
CC(=O)OCC(=O)[C@@]1(O)[C@H](C)C[C@H]2[C@@H]3CCC4=CC(=O)C=C[C@]4(C)[C@@]3(F)[C@@H](O)C[C@@]21C	inactive
O=C(O)CCCC[P+](c1ccccc1)(c1ccccc1)c1ccccc1	inactive
CC1=CCC(O)(C(C)C)CC1 (centres undefined)	inactive
[K+]	inactive
